Assay outcomes (PubChem)
CASP6 VEID inh: inhibitors of human caspase-6; P55212; purified caspase-6, Z-VEID-R110 cleavage fluorescence; inhibition, % at 12.5 µM; 350,000 tested, 0.53% active; AID 686996;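 active = mean inhibition across replicates at least about 35%, with every replicate also reaching that limit, limit read from the data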;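 note: 0% = median of neutral control wells and 100% = no fluorescence left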
Target sequence (P55212 24-179 limits assumed): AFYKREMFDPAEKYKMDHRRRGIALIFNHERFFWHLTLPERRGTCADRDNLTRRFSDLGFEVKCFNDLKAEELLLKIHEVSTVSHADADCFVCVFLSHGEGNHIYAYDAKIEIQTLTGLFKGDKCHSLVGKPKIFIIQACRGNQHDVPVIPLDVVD
Target sequence (P55212 194-293 limits assumed): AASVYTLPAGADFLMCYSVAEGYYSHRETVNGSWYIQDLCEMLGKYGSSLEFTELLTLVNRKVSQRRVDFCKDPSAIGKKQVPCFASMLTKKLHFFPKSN
ERAP1 inh: ERAP1 (human) enzyme inhibition. recombinant ERAP1, Leu-AMC fluorescence, 60 min. inhibition, % at 10.7 µM. Q9NZ08. 340,000 tested, 0.15% active;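 active = mean replicate inhibition of at least 30%, or all replicates individually reaching that 30% level; inactive = mean below 30% and not every replicate reaching it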;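 note: 0% = neutral control wells and 100% = L-leucinethiol positive control wells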
SIRT5 block: inhibitors of human sirtuin-5 desuccinylase | 330,000 tested, 1.1% active | inhibition, % at 15 µM | Purified SirT5, succinyl-peptide AMC, trypsin-coupled fluorescence; in the data active = inhibition above about 15%
Target sequence (Q9NXA8 whole entry, looked up): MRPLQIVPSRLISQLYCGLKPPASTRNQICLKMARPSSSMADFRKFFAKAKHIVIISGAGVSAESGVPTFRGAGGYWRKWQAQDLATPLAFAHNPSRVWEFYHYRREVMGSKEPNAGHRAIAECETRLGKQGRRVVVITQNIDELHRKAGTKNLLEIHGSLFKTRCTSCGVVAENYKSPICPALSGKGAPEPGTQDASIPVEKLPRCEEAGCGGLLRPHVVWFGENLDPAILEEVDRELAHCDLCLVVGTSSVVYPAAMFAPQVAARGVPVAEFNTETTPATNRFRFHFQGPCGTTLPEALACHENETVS
FGF22 binding: binders of recombinant human FGF22 by thermal shift; Q9HCT0; SYPRO orange fluorescence; percent of sucrose octasulfate shift, DMSO zero; activity (Tm shift, normalised), % at 9.99 µM; 340,000 tested, 1.5% active; AID 651658;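 active = mean Tm shift, scaled 0 neutral to 100 positive control, at about 1.3% or above, every replicate too, limit read from the data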
Numbers without * were called inactive; / = not tested or not shown. In the library only some 3.1% were active in any assay of this set; here they are far more common.

SMILES | CASP6 VEID inh | ERAP1 inh | SIRT5 block | FGF22 binding
O=C(C[C@@H]1CC[C@@H]2[C@H](COC[C@@H](O)CN2Cc2nccs2)O1)NCc1ccccc1F | 0 | 2 | 0 | 0
Cc1c(NC(=O)CSc2nncn2-c2ccccc2)c(=O)n(-c2ccccc2)n1C | 0 | 0 | 0 | /
CCOC(=O)C1=C(C)N=c2s/c(=C/c3ccc(OCC(=O)O)cc3)c(=O)n2C1c1cc(OC)c(OC)c(OC)c1 (stereo not given) | 3 | 11 | / | -1
COc1ccccc1S(=O)(=O)N(C)C[C@@H]1OCc2ccccc2-c2c(n(C)c3ccccc23)C(=O)N([C@H](C)CO)C[C@H]1C | 0 | -3 | 3 | 0
Cc1ccc(NC(=O)CC(NCC2CCCO2)C(=O)O)cc1C (stereo not given) | -1 | 8 | 1 | 43*
CCCN(C)C[C@@H]1Oc2cc(C#Cc3ccccc3OC)ccc2S(=O)(=O)N([C@H](C)CO)C[C@@H]1C | 2 | 2 | -9 | 0
C[C@@H]1CN([C@@H](C)CO)S(=O)(=O)c2ccc(-c3cccc(C(=O)N(C)C)c3)cc2O[C@H]1CN(C)C | 0 | -2 | -1 | 0
CC(=O)N(C)C[C@H]1Oc2ncc(C#Cc3ccc(F)cc3)cc2C(=O)N([C@H](C)CO)C[C@H]1C | -1 | -2 | -3 | 0
O=C(CSc1nc(O)cc(=O)n1-c1ccccc1)Nc1ccc2c3c(cccc13)CC2 | 11 | -3 | 4 | 43*
C[C@H]1CN([C@@H](C)CO)C(=O)c2cc(C#CCc3ccccc3)cnc2O[C@H]1CN(C)Cc1ccccc1 | 0 | -1 | 11 | -1
O=C(Nc1ccccc1)c1cccc(NC(=O)c2ccco2)c1 | 2 | 2 | 2 | 1
O=C(CCc1nnc(Cc2cccc(C(F)(F)F)c2)o1)NCC(F)(F)F | 2 | 0 | 18* | 0
O=C(CN1C(=O)/C(=C\c2cccs2)SC1=S)Nc1cccc(C(=O)O)c1 | 4 | / | -4 | 0
CC(=O)C[C@@H](O)CC(=O)[C@@H]1OC(=O)CCCCC/C=C/Cc2ccccc21 | -1 | 0 | 24* | 0
C#CC1(NC(=O)NC(C)C)CCCCC1 | 0 | 1 | 94* | 0
CC(=O)Nc1cccc(NC(=S)Nc2ccc(F)cc2F)c1 | 2 | -2 | 1 | 43*
O=C(O)/C=C/c1ccc(S(=O)(=O)Nc2ccc(OCc3ccccc3)cc2)cc1 | 2 | 1 | -5 | 0
Fc1cc(Br)ccc1NC(=S)NCCc1ccccc1 | 1 | -2 | 4 | 1.8*
O=C(COC(=O)/C=C/c1ccccc1[N+](=O)[O-])Nc1ccc(S(=O)(=O)N2CCOCC2)cc1 | 5 | 4 | / | 43*
CNC(=O)c1cc(Cl)c(OC)c(OC)c1 | 3 | 27 | -3 | 0
COc1ccc(NC(=O)Nc2ccc3c(c2)[C@H]2C[C@H](CC(=O)N(C)C)O[C@@H](CO)[C@H]2O3)cc1 | 2 | 1 | -4 | 0
C[C@@H]1CCCCO[C@@H](CN(C)C(=O)c2ccncc2)[C@@H](C)CN([C@H](C)CO)C(=O)c2cc(NS(=O)(=O)c3cn(C)cn3)ccc2O1 | -3 | -1 | -2 | 1
Cc1ccc(S(=O)(=O)N(C)C[C@H]2OCCCC[C@@H](C)Oc3ccc(NS(=O)(=O)c4ccc(F)cc4)cc3C(=O)N([C@@H](C)CO)C[C@H]2C)cc1 | 0 | 1 | 22* | /
CCOc1ccc(/C=N/N2C(C)CCCC2C)cc1 (stereo not given) | 1 | 2 | -2 | 0
CCn1c(CCl)nc2cc(S(=O)(=O)N3CCOCC3)ccc21 | -2 | 5 | / | 43*
SMILES | CASP6 VEID inh | ERAP1 inh | SIRT5 block | FGF22 binding
C[C@@H]1CCCCO[C@H](CN(C)Cc2ccc(C(F)(F)F)cc2)[C@H](C)CN([C@H](C)CO)C(=O)c2cc(NS(C)(=O)=O)ccc2O1 | / | / | / | 0
O=C(C[C@@H]1CC[C@H]2[C@@H](COC[C@@H](O)CN2CC2CCCCC2)O1)NCc1ccc(F)cc1 | -1 | 0 | 9 | 0
C[C@H]([C@H](O)c1ccccc1)N(C)C(=O)CN | 1 | -2 | 21* | 0
COc1ccc(O)c(C(c2c(C)[nH][nH]c2=O)c2c(C)[nH][nH]c2=O)c1 | 72* | 5 | 2 | -1
COCCOC(=O)N1C(=O)[C@@]2(c3cc(C#CCCO)ccc31)[C@H](c1ccccc1OCCO)N1[C@H](c3ccccc3)[C@H](c3ccccc3)OC(=O)[C@H]1[C@@H]2C(=O)N1CCN(c2ncccn2)CC1 | 0 | -2 | 19* | 0
CCN(C(=O)COC(=O)c1ccc(Cl)c(N)c1)C1CCS(=O)(=O)C1 (stereo not given) | 2 | -1 | 0 | 43*
Clc1ccccc1CNCc1ccncc1 | -4 | -1 | 6 | 43*
C[C@@H]1CN([C@H](C)CO)C(=O)c2c(c3ccccc3n2C)-c2ccccc2CO[C@@H]1CN(C)Cc1ccc(C(F)(F)F)cc1 | / | / | -7 | 1.4*
CC1(C)CC(=O)C(N=Nc2cccc(S(=O)(=O)N3CCOCC3)c2)=C(O)C1 | -4 | / | 1 | 0
CSc1cccc(CN2CCN(Cc3ccccc3)C(CCO)C2)c1 (stereo not given) | 4 | -2 | -7 | 0
Cc1ccccc1S(=O)(=O)N(C)C[C@H]1OCc2ccccc2-c2c(n(C)c3ccccc23)C(=O)N([C@H](C)CO)C[C@H]1C | 2 | 2 | 16* | 0
O=c1c(OC2OC(CO)C(O)C(O)C2OC2OC(CO)C(O)C(O)C2O)c(-c2ccc(O)cc2)oc2cc(O)cc(O)c12 (stereo not given) | 46* | / | / | 1
CCc1ccc2cccc3c2c1N=CN3C | 61* | / | -2 | /
Cc1ccc2nsnc2c1S(=O)(=O)Nc1ccccc1C(=O)O | 3 | -3 | 1 | 0
COc1ccc(CNC(=S)Nc2ccc(F)c(Cl)c2)cc1 | 1 | -1 | -6 | 1.7*
COc1cccc(NC(=O)N2[C@@H]3CNC[C@H]2C3c2ccc(/C=C/c3ccccc3)cc2)c1 (stereo not given in full) | -1 | -2 | 3 | /
O=C(c1ccccc1)N1CCCC(C(=O)N2CCCCC2)C1 (stereo not given) | 1 | 8 | -5 | 0
COc1ccccc1N/N=C/c1ccc2c(c1)OCO2 | -3 | -3 | -2 | 44*
C[C@@H]1CN([C@H](C)CO)C(=O)CCCn2cc(nn2)CO[C@@H]1CN(C)S(=O)(=O)c1ccccc1F | -2 | 1 | -5 | 0
O=C(C[C@@H]1CC[C@H](NS(=O)(=O)c2ccc(F)cc2)[C@H](CO)O1)N1CCN(c2ccccc2)CC1 | -1 | 1 | 20* | 0
Cc1cccc(C(=O)O/N=C2\CCCc3ccccc32)c1 | 1 | 5 | 0 | /
O=C(CN1C(=O)/C(=C/c2ccco2)SC1=S)Nc1ccc(C(=O)O)c(O)c1 | 73* | 20 | 62* | 1
C[C@]12C(=O)N(c3ccc(Br)cc3)C(=O)N1[C@@H]1c3ccccc3OC[C@@H]1[C@H]2c1ccccc1 | -1 | 1 | / | 0
O=c1oc2ccccc2c(Nc2ccccc2O)c1[N+](=O)[O-] | 0 | 8 | 17* | 0
CCCNC(=O)C/C(C)=N/NC(=O)COc1ccc(C)cc1Br | 1 | 6 | / | 0
CC1CCN(C(=O)COC(=O)c2ccc([N+](=O)[O-])o2)CC1 | 52* | 0 | 3 | 0
C[C@H]1CN([C@@H](C)CO)C(=O)Cc2cc(NC(=O)CCN3CCOCC3)ccc2O[C@H]1CN(C)C(=O)Nc1cccc2ccccc12 | 8 | 0 | 5 | -1
COc1ccc(NC(=O)N(C)C[C@H]2Oc3c(NS(C)(=O)=O)cccc3C(=O)N([C@@H](C)CO)C[C@H]2C)cc1 | 3 | 0 | 33* | 0
